# Experimental data published in the supplement of paper PMC11732987, “Enantioselective OTUD7B fragment discovery through chemoproteomics screening and high-throughput optimisation” (Communications Chemistry, 2025).
# Unmarked numbers belong to inactive results.
# Key:
# Test in all cases: log2 ratio of Biotin-Ahx-Ub-VS probe labelling (fragment/DMSO); higher = less target engagement (more negative = stronger competition), active = hit call of the paper (q ≤ 0.05, log2 ratio ≤ -1)
# Conditions in all cases: compound concentration: 200 uM; treatment time: 3 h
# USP19 = molecular target: T1, USP19 (UniProt O94966)
# T1 sequence (whole entry): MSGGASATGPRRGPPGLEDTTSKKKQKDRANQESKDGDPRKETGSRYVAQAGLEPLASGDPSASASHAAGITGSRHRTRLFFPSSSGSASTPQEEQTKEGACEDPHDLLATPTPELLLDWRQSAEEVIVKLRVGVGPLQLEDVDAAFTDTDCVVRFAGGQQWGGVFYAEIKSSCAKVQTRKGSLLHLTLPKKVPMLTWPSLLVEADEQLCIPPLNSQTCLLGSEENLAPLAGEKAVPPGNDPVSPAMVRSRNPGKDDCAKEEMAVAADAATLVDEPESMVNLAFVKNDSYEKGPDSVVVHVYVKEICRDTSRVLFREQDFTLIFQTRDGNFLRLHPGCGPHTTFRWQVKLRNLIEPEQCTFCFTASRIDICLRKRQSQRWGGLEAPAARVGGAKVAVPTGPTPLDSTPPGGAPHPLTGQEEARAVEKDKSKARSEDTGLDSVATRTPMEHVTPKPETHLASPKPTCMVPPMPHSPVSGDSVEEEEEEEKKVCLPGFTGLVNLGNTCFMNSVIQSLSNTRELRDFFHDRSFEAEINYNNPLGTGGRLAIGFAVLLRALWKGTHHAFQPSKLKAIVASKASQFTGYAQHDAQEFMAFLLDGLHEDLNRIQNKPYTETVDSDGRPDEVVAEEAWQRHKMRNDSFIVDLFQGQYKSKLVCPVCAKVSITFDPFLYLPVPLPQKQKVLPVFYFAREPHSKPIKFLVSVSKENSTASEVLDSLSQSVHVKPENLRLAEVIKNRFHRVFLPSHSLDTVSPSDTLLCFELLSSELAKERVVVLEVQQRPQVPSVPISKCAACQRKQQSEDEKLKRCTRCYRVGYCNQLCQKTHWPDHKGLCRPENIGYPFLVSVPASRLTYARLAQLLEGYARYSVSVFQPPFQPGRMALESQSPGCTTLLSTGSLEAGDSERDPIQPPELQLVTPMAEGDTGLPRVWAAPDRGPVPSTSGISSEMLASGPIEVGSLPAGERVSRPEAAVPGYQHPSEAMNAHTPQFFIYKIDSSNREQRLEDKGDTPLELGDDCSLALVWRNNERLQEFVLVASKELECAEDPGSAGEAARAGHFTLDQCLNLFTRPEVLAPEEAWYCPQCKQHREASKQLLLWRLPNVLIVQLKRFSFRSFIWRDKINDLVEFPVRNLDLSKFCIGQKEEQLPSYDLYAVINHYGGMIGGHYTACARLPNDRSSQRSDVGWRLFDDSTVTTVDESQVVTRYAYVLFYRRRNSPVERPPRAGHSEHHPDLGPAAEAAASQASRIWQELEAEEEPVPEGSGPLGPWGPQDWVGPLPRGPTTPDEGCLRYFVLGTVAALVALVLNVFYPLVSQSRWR
# How it was run: (§1)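 Each value is an average log2 ratio of fragment to vehicle, tested by unpaired t-test. The underlying Spectronaut label-free quantities were global-median-normalised, and only proteins with ≥2 unique peptides were included. Triplicate HEK293T lysate samples (495 µg) were exposed to fragment at 200 µM or vehicle for 3 h, then to Biotin-Ahx-Ub-VS at 0.5 µM final for 1 h, before NeutrAvidin enrichment of labelled DUBs, LysC and trypsin digestion, and diaPASEF LC-MS/MS.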
# USP22 = molecular target: T2, USP22 (UniProt Q9UPT9)
# T2 sequence (whole entry): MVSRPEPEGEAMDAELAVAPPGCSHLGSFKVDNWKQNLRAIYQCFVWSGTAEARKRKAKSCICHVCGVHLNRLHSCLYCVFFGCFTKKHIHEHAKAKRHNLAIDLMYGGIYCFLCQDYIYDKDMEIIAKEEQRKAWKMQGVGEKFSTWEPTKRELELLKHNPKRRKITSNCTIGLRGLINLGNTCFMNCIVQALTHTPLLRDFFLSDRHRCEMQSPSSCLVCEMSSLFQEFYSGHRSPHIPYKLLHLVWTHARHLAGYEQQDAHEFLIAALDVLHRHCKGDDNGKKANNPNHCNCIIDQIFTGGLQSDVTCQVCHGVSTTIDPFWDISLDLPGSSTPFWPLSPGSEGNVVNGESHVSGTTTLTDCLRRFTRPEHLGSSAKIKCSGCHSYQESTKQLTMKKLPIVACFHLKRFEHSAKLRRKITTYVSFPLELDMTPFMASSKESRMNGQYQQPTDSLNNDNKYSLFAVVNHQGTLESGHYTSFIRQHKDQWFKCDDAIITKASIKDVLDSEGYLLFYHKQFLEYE
# How it was run: as §1
# USP24 = USP24 (UniProt Q9UPU5)
# How it was run: as §1
# USP25 = molecular target: T3, USP25 (UniProt Q9UHP3)
# T3 sequence (whole entry): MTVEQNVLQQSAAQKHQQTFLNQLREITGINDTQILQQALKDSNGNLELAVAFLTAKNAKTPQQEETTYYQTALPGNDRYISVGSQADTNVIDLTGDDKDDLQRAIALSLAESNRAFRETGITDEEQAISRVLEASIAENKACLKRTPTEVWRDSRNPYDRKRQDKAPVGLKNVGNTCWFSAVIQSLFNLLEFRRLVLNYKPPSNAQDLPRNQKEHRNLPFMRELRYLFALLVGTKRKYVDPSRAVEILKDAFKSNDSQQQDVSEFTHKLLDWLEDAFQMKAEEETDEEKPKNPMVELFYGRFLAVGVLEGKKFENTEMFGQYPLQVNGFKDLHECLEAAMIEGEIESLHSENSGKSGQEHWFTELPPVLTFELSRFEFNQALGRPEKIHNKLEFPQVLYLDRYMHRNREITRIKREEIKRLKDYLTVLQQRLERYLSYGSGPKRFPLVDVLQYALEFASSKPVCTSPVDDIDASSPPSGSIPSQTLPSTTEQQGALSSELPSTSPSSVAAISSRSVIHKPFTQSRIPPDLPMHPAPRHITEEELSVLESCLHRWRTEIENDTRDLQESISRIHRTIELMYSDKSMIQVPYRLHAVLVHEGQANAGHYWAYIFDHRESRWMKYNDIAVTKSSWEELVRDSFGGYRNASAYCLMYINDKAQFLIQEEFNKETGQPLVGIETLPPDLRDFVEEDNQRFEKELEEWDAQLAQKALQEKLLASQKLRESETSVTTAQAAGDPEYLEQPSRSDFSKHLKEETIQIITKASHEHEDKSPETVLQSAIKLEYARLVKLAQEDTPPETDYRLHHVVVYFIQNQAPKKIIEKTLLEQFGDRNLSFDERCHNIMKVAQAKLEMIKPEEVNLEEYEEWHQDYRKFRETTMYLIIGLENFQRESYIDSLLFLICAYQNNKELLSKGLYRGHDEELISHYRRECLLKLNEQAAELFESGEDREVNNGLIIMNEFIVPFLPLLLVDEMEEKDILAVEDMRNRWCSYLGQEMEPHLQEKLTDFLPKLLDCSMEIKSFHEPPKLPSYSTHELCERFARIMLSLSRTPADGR
# How it was run: as §1
# USP28 = molecular target: T4, USP28 (UniProt Q96RU2)
# T4 sequence (whole entry): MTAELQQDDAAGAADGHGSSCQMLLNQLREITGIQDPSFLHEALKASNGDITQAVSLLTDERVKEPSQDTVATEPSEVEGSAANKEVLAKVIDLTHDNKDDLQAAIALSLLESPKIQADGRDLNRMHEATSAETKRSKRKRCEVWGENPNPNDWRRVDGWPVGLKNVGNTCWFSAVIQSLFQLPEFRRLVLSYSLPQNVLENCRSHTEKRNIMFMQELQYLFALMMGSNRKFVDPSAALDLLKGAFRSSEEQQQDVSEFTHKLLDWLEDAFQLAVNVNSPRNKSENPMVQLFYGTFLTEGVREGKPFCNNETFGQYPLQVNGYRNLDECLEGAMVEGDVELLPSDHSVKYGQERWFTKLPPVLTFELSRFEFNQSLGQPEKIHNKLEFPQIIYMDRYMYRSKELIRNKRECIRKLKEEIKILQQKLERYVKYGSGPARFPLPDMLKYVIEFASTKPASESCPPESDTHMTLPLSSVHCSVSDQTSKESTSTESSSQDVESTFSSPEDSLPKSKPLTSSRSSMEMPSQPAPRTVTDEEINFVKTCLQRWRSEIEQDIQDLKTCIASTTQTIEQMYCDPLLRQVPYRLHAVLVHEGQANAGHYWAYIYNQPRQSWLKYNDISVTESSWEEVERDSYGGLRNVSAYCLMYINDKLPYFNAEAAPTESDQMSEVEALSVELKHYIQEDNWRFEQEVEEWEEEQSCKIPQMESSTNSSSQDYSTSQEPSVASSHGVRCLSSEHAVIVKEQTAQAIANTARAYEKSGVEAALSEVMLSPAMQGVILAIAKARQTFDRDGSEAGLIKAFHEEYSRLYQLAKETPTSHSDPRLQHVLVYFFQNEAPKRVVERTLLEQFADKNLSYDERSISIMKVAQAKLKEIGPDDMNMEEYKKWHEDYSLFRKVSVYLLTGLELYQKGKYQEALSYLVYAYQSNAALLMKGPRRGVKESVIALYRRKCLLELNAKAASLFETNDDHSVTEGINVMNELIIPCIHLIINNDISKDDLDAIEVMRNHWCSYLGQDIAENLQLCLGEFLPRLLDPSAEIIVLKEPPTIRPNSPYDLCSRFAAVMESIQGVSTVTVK
# How it was run: as §1
# Chain of USP24 (Q9UPU5 whole entry): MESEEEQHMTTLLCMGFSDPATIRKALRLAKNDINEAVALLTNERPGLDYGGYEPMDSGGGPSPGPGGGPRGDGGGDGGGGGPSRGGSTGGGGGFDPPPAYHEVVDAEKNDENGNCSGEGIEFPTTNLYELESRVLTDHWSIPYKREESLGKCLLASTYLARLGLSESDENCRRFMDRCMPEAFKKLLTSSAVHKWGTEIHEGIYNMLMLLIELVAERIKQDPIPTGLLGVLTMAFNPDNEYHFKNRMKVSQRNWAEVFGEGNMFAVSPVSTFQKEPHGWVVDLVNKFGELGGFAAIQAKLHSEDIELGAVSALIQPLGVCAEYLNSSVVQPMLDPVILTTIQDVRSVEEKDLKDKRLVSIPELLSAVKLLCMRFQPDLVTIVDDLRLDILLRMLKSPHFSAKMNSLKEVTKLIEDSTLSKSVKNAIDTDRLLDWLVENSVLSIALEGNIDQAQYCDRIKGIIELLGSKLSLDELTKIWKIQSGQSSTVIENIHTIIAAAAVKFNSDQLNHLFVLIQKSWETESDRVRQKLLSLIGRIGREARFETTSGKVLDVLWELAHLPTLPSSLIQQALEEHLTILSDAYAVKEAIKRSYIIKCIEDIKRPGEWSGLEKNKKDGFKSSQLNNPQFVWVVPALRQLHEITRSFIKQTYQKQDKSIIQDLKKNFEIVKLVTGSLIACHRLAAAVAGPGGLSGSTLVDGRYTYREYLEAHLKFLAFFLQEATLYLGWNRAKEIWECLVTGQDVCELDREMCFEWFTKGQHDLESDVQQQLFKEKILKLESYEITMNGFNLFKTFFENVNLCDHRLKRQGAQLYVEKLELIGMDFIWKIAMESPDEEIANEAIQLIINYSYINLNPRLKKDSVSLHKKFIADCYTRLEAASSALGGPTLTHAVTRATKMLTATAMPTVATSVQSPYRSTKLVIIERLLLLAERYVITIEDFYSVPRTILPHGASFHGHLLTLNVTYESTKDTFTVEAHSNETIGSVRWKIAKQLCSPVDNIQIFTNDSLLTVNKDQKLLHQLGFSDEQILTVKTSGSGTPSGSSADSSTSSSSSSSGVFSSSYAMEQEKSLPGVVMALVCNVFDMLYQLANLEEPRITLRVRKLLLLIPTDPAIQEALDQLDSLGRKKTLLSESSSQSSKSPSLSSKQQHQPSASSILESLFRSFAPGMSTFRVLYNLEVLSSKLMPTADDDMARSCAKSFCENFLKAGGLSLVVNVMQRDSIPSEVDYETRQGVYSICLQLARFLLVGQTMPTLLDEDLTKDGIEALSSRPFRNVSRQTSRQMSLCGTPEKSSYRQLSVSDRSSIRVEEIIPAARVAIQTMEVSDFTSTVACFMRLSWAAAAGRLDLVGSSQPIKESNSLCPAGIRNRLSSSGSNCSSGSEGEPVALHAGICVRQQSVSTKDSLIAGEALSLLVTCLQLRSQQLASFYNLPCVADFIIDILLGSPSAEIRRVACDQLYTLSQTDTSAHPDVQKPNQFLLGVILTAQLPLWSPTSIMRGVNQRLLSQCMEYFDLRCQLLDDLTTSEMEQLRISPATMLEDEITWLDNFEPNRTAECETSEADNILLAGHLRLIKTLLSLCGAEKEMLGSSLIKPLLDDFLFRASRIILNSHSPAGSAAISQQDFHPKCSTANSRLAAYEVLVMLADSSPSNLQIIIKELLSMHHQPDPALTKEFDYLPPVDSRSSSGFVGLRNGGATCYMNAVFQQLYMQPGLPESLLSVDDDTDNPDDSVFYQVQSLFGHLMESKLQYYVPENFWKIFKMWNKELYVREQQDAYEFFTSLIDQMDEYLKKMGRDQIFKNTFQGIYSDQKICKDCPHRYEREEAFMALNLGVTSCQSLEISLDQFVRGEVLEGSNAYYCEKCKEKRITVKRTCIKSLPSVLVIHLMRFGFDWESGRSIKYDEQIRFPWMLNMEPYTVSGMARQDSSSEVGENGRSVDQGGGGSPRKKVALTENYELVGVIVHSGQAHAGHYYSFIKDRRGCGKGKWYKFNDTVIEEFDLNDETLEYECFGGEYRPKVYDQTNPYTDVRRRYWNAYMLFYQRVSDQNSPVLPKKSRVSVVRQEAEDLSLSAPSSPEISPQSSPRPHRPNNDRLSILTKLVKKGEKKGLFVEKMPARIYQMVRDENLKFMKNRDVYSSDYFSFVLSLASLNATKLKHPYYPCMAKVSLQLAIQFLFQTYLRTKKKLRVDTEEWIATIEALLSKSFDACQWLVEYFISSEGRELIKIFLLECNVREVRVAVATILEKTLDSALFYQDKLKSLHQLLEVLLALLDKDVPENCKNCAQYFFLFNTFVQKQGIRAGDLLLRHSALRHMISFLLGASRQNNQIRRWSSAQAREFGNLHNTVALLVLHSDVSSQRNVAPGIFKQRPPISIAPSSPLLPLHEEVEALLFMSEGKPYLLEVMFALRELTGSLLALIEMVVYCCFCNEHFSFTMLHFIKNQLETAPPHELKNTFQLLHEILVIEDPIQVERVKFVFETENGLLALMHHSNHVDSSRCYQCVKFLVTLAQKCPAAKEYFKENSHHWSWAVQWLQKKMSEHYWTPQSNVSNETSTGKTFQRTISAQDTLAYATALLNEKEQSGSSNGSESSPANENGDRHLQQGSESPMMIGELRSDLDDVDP
structure (smiles),measurement,setting,value
Cc1cc(NC(=O)CCl)n(-c2ccccc2)n1,log2 ratio of Biotin-Ahx-Ub-VS probe labelling,USP19,-0.106
same,log2 ratio of Biotin-Ahx-Ub-VS probe labelling,USP22,0.086
same,log2 ratio of Biotin-Ahx-Ub-VS probe labelling,USP24,-0.201
same,log2 ratio of Biotin-Ahx-Ub-VS probe labelling,USP25,-0.721
same,log2 ratio of Biotin-Ahx-Ub-VS probe labelling,USP28,-1.03 (active)
